Experimental data: PubChem BioAssay (EPA / NIEHS)
Where “and” joins values, the source holds several entries; their conditions need not be identical. Identical values can stand only once. Results filed as inconclusive are left out. A structure can be active in one record and inactive in another. Calls of active or inactive are those of the source. Rule for the calls, unless noted: active = hit-call score of the fitted dose curve at least 0.9, where 1 is the maximum; inactive = score below 0.9.

Tests used:
[1] = biological target: Retinoic acid receptor RXR-alpha (Homo sapiens) (UniProt P19793); experiment: ATG_RXRa_TRANS: Attagene TRANS-FACTORIAL HepG2 Assay for human Retinoid X Receptor alpha (RXRa) (AID 2283012; active = hit-call score of the fitted dose curve at least 0.9, where 1 is the maximum)
Retinoic acid receptor RXR-alpha (Homo sapiens), sequence (P19793 whole entry, looked up, the tested form may be a part): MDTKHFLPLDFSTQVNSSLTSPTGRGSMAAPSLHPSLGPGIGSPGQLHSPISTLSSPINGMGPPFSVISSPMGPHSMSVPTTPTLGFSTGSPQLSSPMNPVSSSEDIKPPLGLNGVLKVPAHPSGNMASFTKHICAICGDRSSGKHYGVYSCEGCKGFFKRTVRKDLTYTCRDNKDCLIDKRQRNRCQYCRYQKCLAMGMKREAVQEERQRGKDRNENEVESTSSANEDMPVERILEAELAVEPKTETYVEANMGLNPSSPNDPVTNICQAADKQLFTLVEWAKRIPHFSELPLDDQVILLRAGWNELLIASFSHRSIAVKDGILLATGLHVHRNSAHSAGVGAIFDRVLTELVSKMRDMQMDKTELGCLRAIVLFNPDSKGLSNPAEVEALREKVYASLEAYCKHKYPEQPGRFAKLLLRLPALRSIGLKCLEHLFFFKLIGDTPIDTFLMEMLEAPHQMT
How it was run: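 HepG2 cells transiently transfected with multiplexed GAL4-UAS reporter units and chimeric NR-GAL4 fusions, dosed 24 h. Reporter mRNA measured by RT-PCR, FAM labelling, HpaI digestion and capillary electrophoresis; gain-of-signal fitted relative to DMSO baseline.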

[2] = biological target: human Retinoid X Receptor beta (RXRb), RXRB (gene 6257) (UniProt P28702); experiment: ATG_RXRb_TRANS: Attagene TRANS-FACTORIAL HepG2 Assay for human Retinoid X Receptor beta (RXRb) (AID 2283013; active = hit-call score of the fitted dose curve at least 0.9, where 1 is the maximum)
human Retinoid X Receptor beta (RXRb), RXRB (gene 6257), sequence (P28702 whole entry, looked up, the tested form may be a part): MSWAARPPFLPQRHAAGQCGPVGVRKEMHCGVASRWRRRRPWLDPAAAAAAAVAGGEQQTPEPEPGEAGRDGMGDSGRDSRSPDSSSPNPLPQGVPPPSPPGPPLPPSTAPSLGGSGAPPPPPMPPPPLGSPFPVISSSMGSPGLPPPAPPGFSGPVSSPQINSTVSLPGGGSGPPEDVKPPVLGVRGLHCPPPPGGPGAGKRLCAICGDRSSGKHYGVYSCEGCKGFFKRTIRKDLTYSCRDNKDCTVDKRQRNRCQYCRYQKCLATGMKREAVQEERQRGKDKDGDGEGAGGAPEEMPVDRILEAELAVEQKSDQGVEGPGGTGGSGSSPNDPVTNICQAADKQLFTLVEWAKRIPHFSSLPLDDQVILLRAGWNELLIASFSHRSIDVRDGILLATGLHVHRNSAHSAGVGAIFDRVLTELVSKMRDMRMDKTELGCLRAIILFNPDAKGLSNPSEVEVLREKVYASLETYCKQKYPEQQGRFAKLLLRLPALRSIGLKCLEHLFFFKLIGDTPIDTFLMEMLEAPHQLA
How it was run: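 HepG2 cells transiently transfected with multiplexed reporter units driven by GAL4-UAS and exogenous chimeric NR-Gal4 proteins; treated 24 h. Reporter mRNA measured by RT-PCR, 6-FAM labelling and capillary electrophoresis; gain-of-signal fitted versus DMSO baseline.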

[3] = read-out: E-selectin (Homo sapiens) (UniProt P16581); experiment: BSK_3C_Eselectin: BioMAP Diversity Plus: 3C Assay for Eselectin Biomarker Activity (AID 2283015); conditions: primary human endothelial cells (HUVEC); actives raise or lower the signal
How it was run: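 E-selectin ELISA readout, fitted bidirectionally relative to DMSO, taken 24 h post-dosing in HUVEC cultures of the 3C system. Overt cytotoxicity tracked with sulforhodamine B staining of parallel wells.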

[4] = read-out: Interleukin-1 alpha (IL1a), IL1A (gene 3552); experiment: BSK_BE3C_IL1a: BioMAP Diversity Plus: BE3C Assay for Interleukin-1 alpha (IL1a) Biomarker Activity (AID 2283016); conditions: primary human bronchial epithelial cells; actives raise or lower the signal
How it was run: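 Human primary bronchial epithelial cells (BE3C system) were dosed with compound and IL-1a measured by ELISA 24 h later. Activity was fitted bidirectionally against DMSO baseline; cytotoxicity was tracked in parallel cultures by SRB total-protein staining.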

[5] = read-out: Monocyte Chemoattractant Protein-1 (MCP1), CCL2 (gene 6347); experiment: BSK_3C_MCP1: BioMAP Diversity Plus: 3C Assay for Monocyte Chemoattractant Protein-1 (MCP1) Biomarker Activity (AID 2283017); conditions: primary human endothelial cells (HUVEC); actives raise or lower the signal
How it was run: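 MCP-1 was measured by ELISA 24 h after dosing in primary HUVEC 3C cultures and fitted in both directions relative to DMSO; cytotoxicity was checked by SRB total-protein staining in parallel wells.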

[6] = read-out: Monocyte Chemoattractant Protein-1 (MCP1), CCL2 (gene 6347); experiment: BSK_4H_MCP1: BioMAP Diversity Plus: 4H Assay for Monocyte Chemoattractant Protein-1 (MCP1) Biomarker Activity (AID 2283018); conditions: primary human endothelial cells (HUVEC); actives raise or lower the signal
How it was run: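 Human umbilical vein endothelial cells (4H system) dosed with chemical; MCP-1 measured by ELISA 24 h after dosing. Bidirectional curve fitting against DMSO negative control as baseline; parallel SRB total-protein staining tracks overt cytotoxicity.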

[7] = read-out: Human Leukocyte Antigen - DR isotype (HLADR), HLA-DRA (gene 3122); experiment: BSK_3C_HLADR: BioMAP Diversity Plus: 3C Assay for Human Leukocyte Antigen - DR isotype (HLADR) Biomarker Activity (AID 2283019); conditions: primary human endothelial cells (HUVEC); actives raise or lower the signal
How it was run: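 Bidirectional fitting against DMSO was applied to the HLA-DR ELISA signal from human umbilical vein endothelial cells, 24 h post-dose. Cytotoxicity came from parallel SRB total-protein staining; 3C proliferation was counted by SRB at 48 h.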

[8] = read-out: Interleukin-8 (IL8), CXCL8 (gene 3576); experiment: BSK_3C_IL8: BioMAP Diversity Plus: 3C Assay for Interleukin-8 (IL8) Biomarker Activity (AID 2283020); conditions: primary human endothelial cells (HUVEC); actives raise or lower the signal
How it was run: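 Primary human umbilical vein endothelial cells (3C system) were exposed to test chemical for 24 h, then IL-8 was quantified by ELISA. Responses were fitted bidirectionally against DMSO vehicle as baseline.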

[9] = read-out: Monokine induced gamma interferon (MIG), CXCL9 (gene 4283); experiment: BSK_3C_MIG: BioMAP Diversity Plus: 3C Assay for Monokine induced gamma interferon (MIG) Biomarker Activity (AID 2283021); conditions: primary human endothelial cells (HUVEC); actives raise or lower the signal;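 for AC50: MIG protein level measured by immunoassay in the treated endothelial cultures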
How it was run: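 Primary human umbilical vein endothelial cells in the 3C system were exposed to chemical for 24 h, after which MIG was quantified by ELISA. Activity was fitted bidirectionally against DMSO as negative control and baseline.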

[10] = biological target: human Thyroid Receptor alpha (THRa1), THRA (gene 7067) (UniProt P10827); experiment: ATG_THRa1_TRANS: Attagene TRANS-FACTORIAL HepG2 Assay for human Thyroid Receptor alpha (THRa1) (AID 2283014; active = hit-call score of the fitted dose curve at least 0.9, where 1 is the maximum)
human Thyroid Receptor alpha (THRa1), THRA (gene 7067), sequence (P10827 whole entry, looked up, the tested form may be a part): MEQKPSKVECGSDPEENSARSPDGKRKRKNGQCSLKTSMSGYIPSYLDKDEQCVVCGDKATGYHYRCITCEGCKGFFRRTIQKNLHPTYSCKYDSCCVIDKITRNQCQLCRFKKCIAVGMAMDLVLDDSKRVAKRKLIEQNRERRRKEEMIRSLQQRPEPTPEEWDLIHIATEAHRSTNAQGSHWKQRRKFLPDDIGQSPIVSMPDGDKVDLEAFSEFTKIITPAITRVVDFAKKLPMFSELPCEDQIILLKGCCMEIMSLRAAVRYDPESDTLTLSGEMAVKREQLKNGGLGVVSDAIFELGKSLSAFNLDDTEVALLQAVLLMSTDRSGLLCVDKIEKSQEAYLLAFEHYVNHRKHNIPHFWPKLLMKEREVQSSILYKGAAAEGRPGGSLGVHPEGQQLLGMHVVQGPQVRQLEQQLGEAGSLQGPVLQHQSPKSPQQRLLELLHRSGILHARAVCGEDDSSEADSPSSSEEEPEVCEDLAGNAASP
How it was run: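 Transcripts from GAL4-UAS-driven reporters, measured after 24 h compound exposure by RT-PCR plus capillary electrophoresis of 6-FAM-labeled fragments, were fitted for gain of signal relative to DMSO. Cells: transiently transfected HepG2 expressing NR-Gal4 chimeras.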

Measured: AC50

E-selectin (Homo sapiens), sequence (P16581 whole entry, looked up): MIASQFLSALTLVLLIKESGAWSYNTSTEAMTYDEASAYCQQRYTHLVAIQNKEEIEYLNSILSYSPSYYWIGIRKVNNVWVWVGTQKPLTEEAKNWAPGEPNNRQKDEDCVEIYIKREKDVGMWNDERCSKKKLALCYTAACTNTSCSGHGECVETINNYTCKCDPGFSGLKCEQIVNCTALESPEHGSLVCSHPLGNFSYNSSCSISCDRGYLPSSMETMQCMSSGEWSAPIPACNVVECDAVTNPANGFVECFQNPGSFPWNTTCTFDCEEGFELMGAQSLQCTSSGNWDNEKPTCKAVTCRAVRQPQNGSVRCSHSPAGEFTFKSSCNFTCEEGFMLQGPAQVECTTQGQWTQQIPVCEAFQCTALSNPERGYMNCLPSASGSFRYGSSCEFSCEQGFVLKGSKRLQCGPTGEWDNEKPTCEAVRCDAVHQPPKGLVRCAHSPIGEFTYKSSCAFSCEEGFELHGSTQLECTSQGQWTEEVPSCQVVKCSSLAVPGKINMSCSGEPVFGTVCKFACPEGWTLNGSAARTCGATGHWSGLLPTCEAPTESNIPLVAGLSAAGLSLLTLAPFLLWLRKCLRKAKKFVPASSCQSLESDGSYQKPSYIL

O=C(Nc1ccccc1)Nc1cnns1
active: [7] 36.1 µM
not listed: [10]
inactive: all other assays above

O=C(O)CCCOc1ccc(Cl)cc1Cl
active: [2] 27 µM
inactive: [1] | [2] | [3] | [4] | [5] | [6] | [7] | [8] | [9]

CCOC1Oc2ccc(OS(C)(=O)=O)cc2C1(C)C (stereo not given)
active: [5] 24.8 µM | [7] 23 µM
inactive: all other assays above

Oc1ccc(Cl)cc1Cc1ccccc1
active: [1] 13.6 µM [middle of 5 runs] | [3] 34.7 µM [middle of 6 runs] | [4] 33.8 µM [middle of 7 runs] | [5] 34.8 µM [middle of 7 runs] | [6] 14.5 µM [middle of 5 runs] | [7] 31.3 µM [middle of 7 runs] | [8] 33.6 µM [middle of 7 runs] | [9] 36.8 µM [middle of 7 runs]
inactive: [1] | [2] | [10] | [6]

O=S(=O)(O)C(F)(F)C(F)(F)C(F)(F)C(F)(F)C(F)(F)C(F)(F)C(F)(F)C(F)(F)F
active: [2] 161 µM | [3] 12 µM and 17.6 µM | [4] 34.1 µM [middle of 4 runs]
inactive: [1] | [2] | [10] | [3] | [4] | [5] | [6] | [7] | [8] | [9]

CC[C@H](C)[C@H]1O[C@]2(C=C[C@@H]1C)C[C@@H]1C[C@@H](C/C=C(\C)[C@@H](O[C@H]3C[C@H](OC)[C@@H](O[C@H]4C[C@H](OC)[C@@H](O)[C@H](C)O4)[C@H](C)O3)[C@@H](C)/C=C/C=C3\CO[C@@H]4[C@H](O)C(C)=C[C@@H](C(=O)O1)[C@]34O)O2 (tested in a mixture with another compound)
active: [3] 9.55 µM | [4] 9.4 µM | [5] 6.9 µM | [6] 6.96 µM | [7] 5.8 µM | [8] 6.07 µM | [9] 12.1 µM
inactive: [1] | [2] | [10]

C#CCN1C(=O)COc2cc(F)c(N3C(=O)C4=C(CCCC4)C3=O)cc21
inactive: all assays above

COc1nn(CSP(=S)(OC)OC)c(=O)s1
active: [7] 36.5 µM
inactive: all other assays above

COC(=O)c1ccccc1S(=O)(=O)NC(=O)Nc1nc(C)nc(OC)n1
inactive: all assays above

O=[N+]([O-])/N=C1\NCCN1Cc1ccc(Cl)nc1
inactive: all assays above

CCCN(CCOc1c(Cl)cc(Cl)cc1Cl)C(=O)n1ccnc1
active: [4] 22.1 µM | [6] 20 µM | [7] 37 µM
inactive: all other assays above

Clc1ccccc1-c1nnc(-c2ccccc2Cl)nn1
active: [6] 20 µM
inactive: all other assays above

CC(C)OC(=O)Nc1cccc(Cl)c1
inactive: all assays above

CC(C)(C)C(O)C(Oc1ccc(Cl)cc1)n1cncn1 (stereo not given)
active: [3] 3.36 µM | [7] 5.49 µM
inactive: [1] | [2] | [10] | [3] | [4] | [5] | [6] | [7] | [8] | [9]

CC1(C)C(C=C(Cl)Cl)C1C(=O)OC(C#N)c1ccc(F)c(Oc2ccccc2)c1 (stereo not given)
active: [6] 7.95 µM
inactive: all other assays above

Oc1cc(Cl)ccc1Oc1ccc(Cl)cc1Cl
inactive: [1] | [10]
active: [1] 18 µM | [2] 7.45 µM [middle of 7 runs] | [3] 14.4 µM and 13.7 µM and 24.9 µM | [4] 32.1 µM and 36.1 µM and 31.2 µM | [5] 32.9 µM [middle of 4 runs] | [6] 11.6 µM [middle of 4 runs] | [7] 13.9 µM [middle of 4 runs] | [8] 27.3 µM [middle of 4 runs] | [9] 32.6 µM [middle of 4 runs]

N#Cc1c(Cl)c(Cl)c(Cl)c(C#N)c1Cl
active: [3] 1.46 µM | [4] 2.48 µM | [5] 1.98 µM | [6] 1.48 µM | [7] 0.166 µM | [8] 1.67 µM | [9] 2.06 µM
inactive: [1] | [2] | [10]

ClC1C(Cl)C(Cl)C(Cl)C(Cl)C1Cl (stereo not given)
active: [2] 31.1 µM and 26.2 µM | [3] 20 µM and 25.7 µM and 5.22 µM | [7] 28.2 µM and 25.3 µM
inactive: [1] | [2] | [10] | [3] | [4] | [5] | [6] | [7] | [8] | [9]

O=[N+]([O-])c1c(Cl)c(Cl)c(Cl)c(Cl)c1Cl
active: [7] 36.9 µM
inactive: all other assays above

CNC(=O)Oc1cccc(N=CN(C)C)c1
active: [3] 20 µM | [7] 18.2 µM
inactive: all other assays above

OCCOc1ccccc1
inactive: all assays above

CC1(c2ccc(Oc3ccccc3)cc2)OC(=O)N(Nc2ccccc2)C1=O (stereo not given)
active: [3] 30.9 µM | [5] 33.3 µM | [6] 16.3 µM | [7] 24 µM | [8] 24 µM | [9] 32.3 µM
inactive: [1] | [2] | [10] | [4]

CCC(C)(NC(=O)c1cc(Cl)c(C)c(Cl)c1)C(=O)CCl (stereo not given)
inactive: [1] | [2] | [10] | [8]
active: [3] 8.28 µM | [4] 33.8 µM | [5] 21.1 µM | [6] 13.8 µM | [7] 3.57 µM | [9] 14.1 µM

COC(=O)c1ccccc1CS(=O)(=O)NC(=O)Nc1nc(OC)cc(OC)n1
inactive: all assays above
